Screening results (PubChem)
Shiga toxin inh: inhibitors of Shiga toxin in Vero cells; Vero cells, Shiga toxin protein synthesis inhibition reporter; 290,000 compounds, 9.2% hits; AID 2315; inhibition, % at 38.7 µM; in the data active = inhibition mostly above about 28%, no sharp cut-off; inactive = mostly below about 43%
Pf growth 96h: P. falciparum growth inhibition at 96 hour, primary screen for plastid delayed-death inhibitors. P. falciparum luciferase reporter growth, 96 h. Potency, µM (top dose mostly 28.7 µM), actives largely listed as inhibitors. 320,000 compounds, 6.9% hits. AID 504834
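Erythrocytes infected with luciferase-expressing P. falciparum were dispensed at 2% hematocrit and 0.05% parasitemia (final), then incubated with compounds 96 hours at 37 C in 5% CO2. Luminescence after detection reagent addition reported growth.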
NS1 inh: blocks influenza NS1 protein function; Potency, µM (highest dose often 46.1 µM); 270,000 compounds, 0.4% hits; AID 2326; calls by dose curve; note: actives are rising curves; nearly all actives have a fitted effect of over 50% in size
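S. cerevisiae expressing influenza A NS1, grown in glucose, washed, then diluted 1:100 into pH 6.0 -URA galactose medium with 23 nl compound. Growth recovery read as OD600; NS1-free strain serves as control.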
CHX counter: affects cycloheximide protein synthesis inhibition readout, counter-screen. cell reporter, cycloheximide protein synthesis inhibition counterscreen. max response, %. AID 2314. 300,000 compounds, 12% hits; in the data active = max response mostly above about 13%, no sharp cut-off; inactive = mostly below about 14%; note: read at 38.3 µM for the half of the compounds with a filed dose
Pf growth 48h: P. falciparum growth inhibition at 48 hours (one generation); P. falciparum luciferase growth in erythrocytes, 48 h; Potency, µM (highest dose often 28.7 µM), usual class: inhibitors; 310,000 compounds, 5.9% hits; AID 504832
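Firefly luciferase activity from engineered P. falciparum reports growth; inhibitors lower the luminescent signal. Cultures contained 2% hematocrit erythrocytes at 0.1% final parasitemia.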
Giardia FBPA inh: Giardia lamblia aldolase inhibition. purified Giardia FBPA. Potency, µM (highest dose often 59.6 µM), most hits filed as inhibitors. 290,000 compounds, 0.71% hits. AID 2451; note: nearly all actives have a fitted effect of over 55% in size
Target sequence (A8B2U2 whole entry, looked up): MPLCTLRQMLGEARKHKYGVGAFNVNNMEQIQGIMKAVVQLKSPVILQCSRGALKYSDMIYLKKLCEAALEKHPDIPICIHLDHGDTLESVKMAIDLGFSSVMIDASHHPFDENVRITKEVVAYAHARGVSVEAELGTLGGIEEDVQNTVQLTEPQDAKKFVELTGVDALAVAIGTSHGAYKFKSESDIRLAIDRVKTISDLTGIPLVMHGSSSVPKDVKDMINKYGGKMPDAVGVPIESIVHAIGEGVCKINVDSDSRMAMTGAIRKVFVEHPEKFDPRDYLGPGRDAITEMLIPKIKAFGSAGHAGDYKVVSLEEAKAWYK
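40 nM FBPA preincubated 10 min at RT with compound (up to 57.5 uM final), then substrate plus GAPDH/TPI/NAD/arsenate coupling and diaphorase/resazurin added. Fluorescence read after 20 min at RT, 525/598 nm.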
Large screens that a line does not name were inactive; ! = not active in a repeat. Most compounds without a hit are left out; they make up all but 21% or so of the library. Unless noted, calls come from the whole dose curve; as a rule, active = well fitted curve in the direction sought with a large enough effect; inconclusive = small, poorly fitted or top-dose-only effect, or another doubt; inactive = no such curve, though single readings can be large; an effect the other way counts as inactive or inconclusive.

O=C(Nc1ccc(N2CCCCC2)c(Cl)c1)c1cccnc1	Shiga toxin inh 96
CCCc1ccc2oc(C(=O)N(C)Cc3cnccn3)c(C)c2c1	Pf growth 96h 10µM (no result: Giardia FBPA inh)
Cc1cc(C)c2oc(=O)cc(CN3CCN(Cc4ccccc4)CC3)c2c1	Pf growth 96h inconclusive, Pf growth 48h 11.7µM
CC(C)CN(C(=O)CC1CCCC1)c1c(N)n(Cc2ccccc2)c(=O)[nH]c1=O	Pf growth 48h inconclusive (no result: Shiga toxin inh, NS1 inh, CHX counter, Giardia FBPA inh)
O=C(CN1C(=O)NC2(CCCCC2)C1=O)N1CCN(S(=O)(=O)c2cccc([N+](=O)[O-])c2)CC1	none (no result: Shiga toxin inh, NS1 inh, CHX counter, Giardia FBPA inh)
C=C(C)COc1ccc(-c2nc(N)ncc2Oc2ccc(OC)cc2)c(O)c1	Pf growth 48h inconclusive
Cc1ccc(Nc2ccc(C(=O)O)cc2[N+](=O)[O-])cc1	Pf growth 96h 9.3µM (no result: Pf growth 48h)
O=C(c1ccco1)N(CCC(c1ccccc1)c1ccco1)Cc1ccco1 (centres undefined)	Pf growth 96h inconclusive, Pf growth 48h inconclusive
Clc1ccc(-c2ccc(SCc3ccccn3)nn2)cc1	Shiga toxin inh 59, Pf growth 96h inconclusive, CHX counter 41
O=C(N/N=C/c1ccc(O)cc1)c1cc(C2CC2)[nH]n1	none (no result: Giardia FBPA inh)
C[C@@H](NCCCc1cccc(C(F)(F)F)c1)c1cccc2ccccc12	Pf growth 96h 12µM, Pf growth 48h 7.6µM (no result: Shiga toxin inh, NS1 inh, CHX counter, Giardia FBPA inh)
COc1ccc2nc(NC(=O)c3ccc([N+](=O)[O-])o3)sc2c1	Shiga toxin inh 55, CHX counter 34, Pf growth 48h inconclusive
CC(=O)N1CCN(S(=O)(=O)c2cccc(C(=O)NNC(=O)COc3ccc(F)cc3)c2)CC1	none (no result: Shiga toxin inh, NS1 inh, CHX counter, Giardia FBPA inh)
N/C(=N\OC(=O)c1ccncc1)c1cccc([N+](=O)[O-])c1	CHX counter 27 (no result: Shiga toxin inh)
Cc1nn(Cc2c(Cl)cccc2Cl)c(C)c1NC(=O)c1cnn2c(C(F)F)cc(-c3ccccc3)nc12	Pf growth 96h 2.6µM, Pf growth 48h inconclusive
CC(OC(=O)Cn1cnc2c1c(=O)n(C)c(=O)n2C)C(=O)NC1CCCCC1C (centres undefined)	none (no result: Shiga toxin inh, NS1 inh, CHX counter, Giardia FBPA inh)
CCOc1ccc(NC(=O)C2C3C=CC4(O3)C2C(=O)N(Cc2cccnc2)C4C(=O)NC2CCCCC2)cc1 (centres undefined)	Pf growth 96h inconclusive
CC(=O)N(CC(C)C(=O)O)c1c(I)cc(I)c(N)c1I (centres undefined)	Pf growth 48h inconclusive (no result: Shiga toxin inh, NS1 inh, CHX counter, Giardia FBPA inh)
C#Cc1ccc(CN2CCCC(C(=O)Nc3ccccc3Oc3cccnc3)C2)cc1 (centres undefined)	Pf growth 48h 10µM (no result: Giardia FBPA inh)
COc1cccc(-n2ccn(CC(=O)NCCc3ccccc3)c(=O)c2=O)c1	Pf growth 96h inconclusive
CN(C)S(=O)(=O)c1ccc(NC(=O)CCNC(=O)c2ccco2)cc1	none
O=C(NCC(=O)N1CCOCC1)c1ccccc1	Shiga toxin inh 55, CHX counter 15
COc1ccccc1-c1nnc2n1N=C(c1c(OC)cccc1OC)CS2	none (no result: Pf growth 96h, NS1 inh, Pf growth 48h)
O=C(Cc1ccc(Cl)c(Cl)c1)NC1CCCCCC1	Shiga toxin inh 78.7, Pf growth 96h inconclusive, CHX counter 11.9
COc1ccc(CCNC(=O)c2cn(C)c3ccc(S(=O)(=O)N4CCOCC4)cc3c2=O)cc1OC	Pf growth 48h 13.1µM (no result: Giardia FBPA inh)
Cc1ccc2[nH]c(=O)c(CN(CCCO)C(C)c3nnnn3Cc3ccco3)cc2c1 (centres undefined)	Pf growth 48h 2.33µM
COC(=O)c1ccc(COC(=O)C2CCN(S(=O)(=O)c3ccc(C)c(C)c3)CC2)o1	none (no result: Shiga toxin inh, NS1 inh, CHX counter, Giardia FBPA inh)
Cc1ccc(CN2CCC(Oc3cccc(C(=O)N(C)CCN(C)C)c3)CC2)cc1C	Pf growth 48h 9.3µM (no result: Shiga toxin inh)
Cc1nc(-c2ccccc2)sc1C1(C)CC(c2c(Cl)cccc2Cl)=NO1 (centres undefined)	Shiga toxin inh 53.3, NS1 inh inconclusive, CHX counter 20.1
Cc1c(C(=O)Nc2ccccc2)csc1-c1ccccc1	Shiga toxin inh 40, Pf growth 96h inconclusive, CHX counter 36
CS(=O)(=O)c1ccc2nc(NC(=O)CCC(=O)c3cccs3)sc2c1	Pf growth 96h 11.7µM, CHX counter 16.8, Pf growth 48h inconclusive
CN(C)c1ccc(CNn2cnnc2SCC(=O)NC(C)(C)C)cc1	none
Nc1ccc(N2CCN(c3ccc(Cl)c(Cl)c3)CC2)cc1	Shiga toxin inh 24, Pf growth 96h inconclusive, NS1 inh inconclusive
CCCCNC(=O)Cn1c(=O)c2c(ncn2CCC(C)C)n(Cc2ccccc2)c1=O	Pf growth 96h 2.3µM, Pf growth 48h inconclusive
C/C(CC(=O)NC12CC3CC(CC(C3)C1)C2)=N\NC(=O)c1ccc(F)cc1	none
N#Cc1ccccc1CSc1nc2ccsc2c(=O)n1Cc1ccccn1	Pf growth 96h inconclusive, CHX counter 18
CC(C)(C)c1ccc(OCCC(=O)NC2=NCCS2)cc1	CHX counter 12 (no result: Pf growth 96h)
COC(C/C=C/C(=O)COCc1ccccc1)OC	Shiga toxin inh 42.5, CHX counter 18.5
CCOc1ccccc1NC(=O)CCCNC(=O)Cn1cnc2sc(C)c(C)c2c1=O	none
CN(CC(=O)Nc1cccc(F)c1)C(=O)C1CCN(S(=O)(=O)c2ccc3c(c2)OCCO3)CC1	Pf growth 96h 4.15µM, Pf growth 48h 9.28µM (no result: Shiga toxin inh, NS1 inh, CHX counter, Giardia FBPA inh)
COc1ccccc1C(=O)N=c1sc2c(C)ccc(OC)c2n1C	Shiga toxin inh 107, CHX counter 40
CC(C)n1cc(CN2CCCC(C(=O)Nc3ccccc3Oc3cccnc3)C2)cn1 (centres undefined)	none
Cc1nn(C)cc1C(C(=O)NC1CCCCC1)N(C(=O)c1cnccn1)c1ccc(Oc2ccccc2)cc1 (centres undefined)	Pf growth 48h 5.9µM
CCOC(=O)c1cnn(Cc2ccc(C)cc2)c1N	none (no result: NS1 inh)
O=C1NO[C@H]2[C@@H]1CN[C@@H]2C(=O)O	none (no result: Shiga toxin inh, Pf growth 96h, NS1 inh, CHX counter, Pf growth 48h)
CC(C)=CC(=O)Nc1nnc(C(C)C)s1	CHX counter 45.9
O=[N+]([O-])c1ccc(-c2c(-c3ccccc3)ncc3cc(F)ccc23)cc1	Pf growth 96h 5.2µM, Pf growth 48h 2.6µM (no result: Shiga toxin inh, NS1 inh, CHX counter, Giardia FBPA inh)
CCOC(=O)c1[nH]c2ccc(OC)cc2c1NC(=O)c1nonc1C	none
COc1cccc(NC(=O)CN(C)C(=O)CCN2C(=O)C3CC=CCC3C2=O)c1 (centres undefined)	none (no result: Shiga toxin inh, NS1 inh, CHX counter, Giardia FBPA inh)
COc1ccc(C(=O)N2CCC[C@@]3(CCN(CC(C)C)C3)C2)cc1	none (no result: Shiga toxin inh, Pf growth 96h, NS1 inh, CHX counter, Pf growth 48h)
COc1ccc(Cl)cc1S(=O)(=O)N1CCN(C(=O)COc2ccccc2)CC1	none
C=CCNC(=O)CCc1nnc(C2(c3ccc(Cl)cc3)CCC2)o1	Shiga toxin inh 85, CHX counter 55, Pf growth 48h inconclusive
CCN(CC)S(=O)(=O)c1cccc(NC(=O)CN2C(=O)NC3(CCC(C)CC3)C2=O)c1 (centres undefined)	Pf growth 48h inconclusive (no result: Shiga toxin inh, NS1 inh, CHX counter, Giardia FBPA inh)
Cc1ccc(/C=C2/NC(=O)N(c3ccccc3)C2=O)o1	Shiga toxin inh 90, CHX counter 32
N#Cc1cccc(S(=O)(=O)N2CCN(c3ccnc4cc(Cl)ccc34)CC2)c1	Pf growth 96h 2.33µM, Pf growth 48h 13.1µM (no result: Giardia FBPA inh)
CC(C)(C)c1ccc(/C=C(\C#N)C(=O)NCCN2CCOCC2)cc1	Pf growth 48h inconclusive
